Values without a mark were called inactive. Inconclusive results are not listed. Calls of active or inactive are those of the source. Unless noted, the call rests on the fitted dose curve; in most records, active means well fitted curve in the direction sought with a large enough effect in the repeat runs; inconclusive means weak or mixed curves; inactive means no such curve, though single readings can be large; an effect the other way counts as inactive or inconclusive.

A short description of experiment [1]: qHTS assay to identify small molecule agonists of the TGF-beta/Smad signaling pathway (AID 1346859; active means well fitted activation curve with a large enough effect in the signal ratio in the repeat runs, not every such curve was filed as active; the % refers to the signal ratio; further: series mostly up to about 77 µM). An outline of the steps: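 Dual-wavelength fluorescence (460/530 nm emission) quantified beta-lactamase expression under the Smad binding element in HEK 293T cells following 5 hr compound treatment at 37 C.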
A general note: Quantitative high-throughput screening tests each substance at several concentrations.

Experiment [2] has as its target Thyrotropin-releasing hormone receptor (Homo sapiens) (UniProt P34981). The experiment can be described thus: qHTS assay to identify small molecule antagonists of the thyrotropin-releasing hormone receptor (TRHR) signaling pathway (AID 1346877; active means well fitted inhibition curve with a large enough effect in the repeat runs, not every such curve was filed as active; further: series mostly up to about 51 µM). An outline of the steps: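 Intracellular calcium fluorescence, read kinetically every second over 3 min, reports TRH-evoked signalling in HEK293 cells carrying TRHR. Test compounds were added 5 min ahead of a 1 nM TRH challenge.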

The target is the same in experiment [3]. The experiment can be described thus: qHTS assay to identify small molecule agonists of the thyrotropin-releasing hormone receptor (TRHR) signaling pathway (AID 1346891; calls by dose curve;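 further: HEK293 cells expressing TRHR with calcium dye readout; series mostly up to about 58 µM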). The method in brief: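 Kinetic fluorescence (3 min, 1 s intervals) reported intracellular calcium after compound transfer onto TRHR-Hek293 cells pre-loaded with dye for 2 h at 37 °C.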
A short description of experiment [4]: Human pregnane X receptor (PXR) small molecule agonists, qHTS cell viability counter screen (AID 1346977). Further: nearly all actives have a fitted effect of over 50% in size. The method in brief:
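HepG2 cells stably carrying the PXR-Luc reporter are cultured with 5% charcoal-stripped FBS and treated with compounds for 24hr. CellTiter-Fluor is added at 23hr and fluorescence is read after 1hr.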

The nature of experiment [5]: Caspase-3/7 induction in HepG2 cells by small molecules, qHTS assay (AID 1346978). Further: nearly all actives have a fitted effect of over 15% in size. An outline of the steps:
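Wild-type HepG2 cells (2,000/well) were settled 5 h at 37 C, 5% CO2, then exposed to compounds in DMSO for 17 h. Caspase-3/7 activity was read by luminescence 30 min after adding Caspase-Glo 3/7 reagent at room temperature.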

Experiment [6] can be described thus: Caspase-3/7 induction in CHO-K1 cells by small molecules, qHTS cell viability counter screen (AID 1346979). Further: nearly all actives have a fitted effect of over 35% in size. The method in brief:
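Seeding: 1,500 CHO-K1 cells/well. Rest: 5hr, 37C. Treatment: compounds in DMSO, 16hr. Read: CellTiter-Fluor, 1hr, fluorescence.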

Experiment [7] in a line: Caspase-3/7 induction in CHO-K1 cells by small molecules, qHTS assay (AID 1346980). Further: nearly all actives have a fitted effect of over 15% in size. The method in brief:
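Wild-type cells were seeded at 1,500 per well and settled 5 hr at 37 C, 5% CO2, then exposed to DMSO-dissolved compounds for 17 hr. Caspase-Glo 3/7 reagent was added, and luminescence was read after 30min at room temperature.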

Experiment [8] can be described thus: Caspase-3/7 induction in HepG2 cells by small molecules, qHTS cell viability counter screen (AID 1346981). Further: series mostly up to about 92 µM; nearly all actives have a fitted effect of over 30% in size. An outline of the steps:
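HepG2, WT, 2,000 cells/well; 5 hr pre-incubation 37 C/5% CO2; compound pin-transferred from DMSO; 16 hr exposure; CellTiter-Fluor, 1 hr; fluorescence read.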

Experiment [9] addresses Nuclear receptor subfamily 1 group I member 2 (Homo sapiens) (UniProt O75469). In words: Human pregnane X receptor (PXR) small molecule agonists, qHTS assay (AID 1346982). Further: nearly all actives have a fitted effect of over 35% in size. Further: potency means the concentration at half of the fitted maximal effect. An outline of the steps:
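Luciferase signal from ONE-Glo (30 min, room temperature) measured activation of hPXR-driven CYP3A4 reporter expression in PXR-Luc HepG2 cells treated with compounds for 24 hr at 37 C.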

In experiment [10] the target is Cytochrome P450 2C19 (Homo sapiens) (UniProt P33261). In words: Cytochrome P450 Family 2 Subfamily C Member 19 (CYP2C19) small molecule antagonists: luciferase reporter qHTS assay (AID 1671197). Further: series mostly up to about 120 µM; nearly all actives have a fitted effect of over 65% in size. An outline of the steps: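 Compounds were tested on CYP2C19 activity via proluciferin conversion to luciferin. The 37C, 1 h reaction followed NADPH addition; detection reagent stopped it.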
Chain of Cytochrome P450 2C19 (Homo sapiens) (P33261 whole entry, looked up): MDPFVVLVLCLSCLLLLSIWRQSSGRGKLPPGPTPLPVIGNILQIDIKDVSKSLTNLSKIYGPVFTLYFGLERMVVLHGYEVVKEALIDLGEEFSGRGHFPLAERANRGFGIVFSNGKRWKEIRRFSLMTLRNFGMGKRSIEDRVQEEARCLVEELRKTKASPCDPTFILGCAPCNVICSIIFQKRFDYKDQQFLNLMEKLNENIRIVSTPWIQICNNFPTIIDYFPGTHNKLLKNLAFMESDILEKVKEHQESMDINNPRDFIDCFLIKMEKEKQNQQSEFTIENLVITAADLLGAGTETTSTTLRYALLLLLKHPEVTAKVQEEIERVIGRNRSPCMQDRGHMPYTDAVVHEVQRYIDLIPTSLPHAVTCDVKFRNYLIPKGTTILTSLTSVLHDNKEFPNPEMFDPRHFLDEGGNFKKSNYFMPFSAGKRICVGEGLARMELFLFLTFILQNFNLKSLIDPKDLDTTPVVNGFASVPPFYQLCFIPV
On the technique in general: A reporter such as luciferase makes a cellular process visible.

In experiment [11] the target is Voltage-gated inwardly rectifying potassium channel KCNH2 (Homo sapiens) (UniProt Q12809). In words: Human Ether-a-go-go-Related Gene (hERG) channel small molecule antagonists: fluorescence cell-based qHTS assay (AID 1671200).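 Further: hERG-expressing U2OS cells given a thallium stimulus after FluxOR II dye loading; series mostly up to about 77 µM; nearly all actives have a fitted effect of over 50% in size.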 The method in brief:
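First, 1000 cells per well are seeded and cultured overnight at 37 C. Next, FluxOR II dye is loaded for 1 h at room temperature, protected from light. After 10 more minutes, stimulus is added and fluorescence is read.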
In general terms: hERG is a cardiac potassium channel; its block is linked to QT prolongation.

In experiment [12] the target is Cytochrome P450 1A2 (Homo sapiens) (UniProt P05177). In words: Cytochrome P450 Family 1 Subfamily A Member 2 (CYP1A2) small molecule antagonists: luciferase reporter qHTS assay (AID 1671199). Further: nearly all actives have a fitted effect of over 50% in size. Further: potency means the concentration at half of the fitted maximal effect. An outline of the steps: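 P450-Glo CYP1A2, 1536-well qHTS: enzyme/proluciferin substrate + cpd (DMSO), 10 min RT; NADPH regen, 1 h RT; detection reagent, 20 min; luminescence, RLU.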
Chain of Cytochrome P450 1A2 (Homo sapiens) (P05177 whole entry, looked up): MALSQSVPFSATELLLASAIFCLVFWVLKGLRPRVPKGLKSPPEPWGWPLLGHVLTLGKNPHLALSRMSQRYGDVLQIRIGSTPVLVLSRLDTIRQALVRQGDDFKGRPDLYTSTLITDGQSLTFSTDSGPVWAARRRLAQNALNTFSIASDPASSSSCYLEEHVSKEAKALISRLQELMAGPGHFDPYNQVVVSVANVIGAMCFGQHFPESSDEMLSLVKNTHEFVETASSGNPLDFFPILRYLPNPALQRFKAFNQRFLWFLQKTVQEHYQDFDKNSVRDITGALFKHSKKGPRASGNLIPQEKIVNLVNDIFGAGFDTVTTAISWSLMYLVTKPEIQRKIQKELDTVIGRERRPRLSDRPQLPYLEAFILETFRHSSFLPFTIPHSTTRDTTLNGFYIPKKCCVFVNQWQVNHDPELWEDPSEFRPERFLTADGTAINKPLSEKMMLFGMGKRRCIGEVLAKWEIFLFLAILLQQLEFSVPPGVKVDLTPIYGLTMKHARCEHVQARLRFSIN

Experiment [13] deals with Cytochrome P450 2C9 (Homo sapiens) (UniProt P11712). The experiment can be described thus: Cytochrome P450 Family 2 Subfamily C Member 9 (CYP2C9) small molecule antagonists: luciferase reporter qHTS assay (AID 1671198). Further: nearly all actives have a fitted effect of over 50% in size. Further: potency means the concentration at half of the fitted maximal effect. An outline of the steps: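 CYP2C9 activity was measured with a P450-Glo proluciferin substrate. Enzyme–substrate mix was held with compound for 10 min at room temperature, then NADPH regeneration solution was added for 1 h at 37C. Luciferin product was read as luminescence.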
Chain of Cytochrome P450 2C9 (Homo sapiens) (P11712 whole entry, looked up): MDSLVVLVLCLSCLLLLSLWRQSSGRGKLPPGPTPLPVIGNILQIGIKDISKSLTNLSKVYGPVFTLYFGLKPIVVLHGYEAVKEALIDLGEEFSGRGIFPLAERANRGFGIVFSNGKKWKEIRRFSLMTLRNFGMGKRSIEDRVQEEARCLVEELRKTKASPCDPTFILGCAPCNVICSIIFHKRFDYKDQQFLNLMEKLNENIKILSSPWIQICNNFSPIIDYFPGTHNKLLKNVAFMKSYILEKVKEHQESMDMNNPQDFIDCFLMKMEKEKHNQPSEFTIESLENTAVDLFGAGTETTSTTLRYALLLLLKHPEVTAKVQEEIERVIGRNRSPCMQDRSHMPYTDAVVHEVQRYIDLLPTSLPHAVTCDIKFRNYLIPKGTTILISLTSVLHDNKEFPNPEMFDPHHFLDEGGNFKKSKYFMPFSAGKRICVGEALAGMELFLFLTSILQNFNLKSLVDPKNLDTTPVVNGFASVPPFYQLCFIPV

Experiment [14] concerns the target Cytochrome P450 2D6 (Homo sapiens) (UniProt P10635). The experiment can be described thus: Cytochrome P450 Family 2 Subfamily D Member 6 (CYP2D6) small molecule antagonists: luciferase reporter qHTS assay (AID 1671196). Further: nearly all actives have a fitted effect of over 50% in size. Further: potency means the concentration at half of the fitted maximal effect. An outline of the steps: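 Read-out is luminescence from luciferin formed by CYP2D6 turnover of a proluciferin substrate, recorded as relative luminescence units. Reactions ran 1 h at room temperature after NADPH regeneration solution was added.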

The target of experiment [15] is Cytochrome P450 3A4 (Homo sapiens) (UniProt P08684). The experiment can be described thus: Cytochrome P450 Family 3 Subfamily A Member 4 (CYP3A4) small molecule antagonists: luciferase reporter qHTS assay (AID 1671201). An outline of the steps: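 Enzyme and proluciferin substrate are mixed with test chemicals for 10 min, then NADPH regeneration system drives turnover for 1 h at room temperature. A detection reagent halts the reaction; luminescence after 20 min gives relative activity.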
Chain of Cytochrome P450 3A4 (Homo sapiens) (P08684 whole entry, looked up): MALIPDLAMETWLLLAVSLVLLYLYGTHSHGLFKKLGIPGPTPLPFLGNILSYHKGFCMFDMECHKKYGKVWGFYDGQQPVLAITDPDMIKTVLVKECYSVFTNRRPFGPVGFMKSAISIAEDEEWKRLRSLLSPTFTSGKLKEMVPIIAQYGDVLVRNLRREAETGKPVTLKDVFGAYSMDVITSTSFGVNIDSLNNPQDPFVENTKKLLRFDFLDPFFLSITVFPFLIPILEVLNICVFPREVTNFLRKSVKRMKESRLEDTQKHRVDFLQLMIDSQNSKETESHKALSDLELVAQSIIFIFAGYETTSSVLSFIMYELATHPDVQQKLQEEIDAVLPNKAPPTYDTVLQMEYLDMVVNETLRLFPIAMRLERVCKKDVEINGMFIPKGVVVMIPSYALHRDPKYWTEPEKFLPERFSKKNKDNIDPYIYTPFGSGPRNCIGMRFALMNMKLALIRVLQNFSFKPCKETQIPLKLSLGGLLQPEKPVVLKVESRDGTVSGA

Chain of Nuclear receptor subfamily 1 group I member 2 (Homo sapiens) (O75469 whole entry, looked up): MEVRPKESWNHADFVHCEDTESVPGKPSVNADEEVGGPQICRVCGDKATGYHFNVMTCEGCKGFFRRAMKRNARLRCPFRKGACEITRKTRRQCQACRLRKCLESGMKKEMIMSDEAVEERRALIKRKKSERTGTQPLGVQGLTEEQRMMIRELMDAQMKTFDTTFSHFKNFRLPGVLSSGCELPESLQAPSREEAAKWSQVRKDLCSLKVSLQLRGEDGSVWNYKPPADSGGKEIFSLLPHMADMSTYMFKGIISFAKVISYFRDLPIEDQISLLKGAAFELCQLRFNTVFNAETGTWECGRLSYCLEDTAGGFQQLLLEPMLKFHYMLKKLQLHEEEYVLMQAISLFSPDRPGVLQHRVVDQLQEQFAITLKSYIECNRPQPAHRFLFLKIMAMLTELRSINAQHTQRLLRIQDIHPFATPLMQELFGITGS
Chain of Voltage-gated inwardly rectifying potassium channel KCNH2 (Homo sapiens) (Q12809 whole entry, looked up): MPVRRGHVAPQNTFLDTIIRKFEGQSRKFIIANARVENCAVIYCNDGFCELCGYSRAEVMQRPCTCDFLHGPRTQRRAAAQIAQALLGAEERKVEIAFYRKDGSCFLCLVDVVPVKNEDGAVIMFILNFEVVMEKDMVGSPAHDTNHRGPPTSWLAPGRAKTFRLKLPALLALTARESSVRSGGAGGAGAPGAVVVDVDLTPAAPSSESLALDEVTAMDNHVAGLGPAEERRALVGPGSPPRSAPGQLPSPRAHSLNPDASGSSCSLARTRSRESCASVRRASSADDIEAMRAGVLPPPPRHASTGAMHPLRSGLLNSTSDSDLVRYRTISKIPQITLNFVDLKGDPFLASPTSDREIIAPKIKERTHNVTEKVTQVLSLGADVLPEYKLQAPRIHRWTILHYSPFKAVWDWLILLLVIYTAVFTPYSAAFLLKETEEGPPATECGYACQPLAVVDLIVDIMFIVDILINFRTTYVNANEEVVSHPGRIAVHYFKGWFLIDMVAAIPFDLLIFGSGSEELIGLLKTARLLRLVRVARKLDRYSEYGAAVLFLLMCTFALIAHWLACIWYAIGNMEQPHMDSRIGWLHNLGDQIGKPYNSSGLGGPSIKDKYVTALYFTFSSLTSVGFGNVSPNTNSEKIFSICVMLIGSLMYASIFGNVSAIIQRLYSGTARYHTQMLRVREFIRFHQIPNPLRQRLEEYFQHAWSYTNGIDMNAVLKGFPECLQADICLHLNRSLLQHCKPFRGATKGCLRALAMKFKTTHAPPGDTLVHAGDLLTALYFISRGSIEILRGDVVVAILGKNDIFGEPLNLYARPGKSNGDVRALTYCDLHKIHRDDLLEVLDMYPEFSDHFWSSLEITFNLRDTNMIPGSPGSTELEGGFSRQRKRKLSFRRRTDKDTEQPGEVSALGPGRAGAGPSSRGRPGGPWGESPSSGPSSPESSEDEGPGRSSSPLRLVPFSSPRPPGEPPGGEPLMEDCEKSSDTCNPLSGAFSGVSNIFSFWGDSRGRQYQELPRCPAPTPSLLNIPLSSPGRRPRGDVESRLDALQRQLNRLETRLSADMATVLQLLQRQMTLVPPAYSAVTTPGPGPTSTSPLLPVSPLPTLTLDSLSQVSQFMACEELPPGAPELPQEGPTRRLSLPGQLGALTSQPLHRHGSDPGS
Chain of Thyrotropin-releasing hormone receptor (Homo sapiens) (P34981 whole entry, looked up): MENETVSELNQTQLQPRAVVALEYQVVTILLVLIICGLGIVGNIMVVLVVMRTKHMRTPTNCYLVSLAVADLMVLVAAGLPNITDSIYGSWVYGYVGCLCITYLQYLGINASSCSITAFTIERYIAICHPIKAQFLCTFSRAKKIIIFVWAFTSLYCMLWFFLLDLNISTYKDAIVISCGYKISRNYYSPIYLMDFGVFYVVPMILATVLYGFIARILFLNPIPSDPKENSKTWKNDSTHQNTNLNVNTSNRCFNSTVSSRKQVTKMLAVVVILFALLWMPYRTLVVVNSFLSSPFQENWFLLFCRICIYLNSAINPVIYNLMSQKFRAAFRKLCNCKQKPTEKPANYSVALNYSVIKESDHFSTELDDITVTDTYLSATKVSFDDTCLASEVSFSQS
Chain of Cytochrome P450 2D6 (Homo sapiens) (P10635 whole entry, looked up): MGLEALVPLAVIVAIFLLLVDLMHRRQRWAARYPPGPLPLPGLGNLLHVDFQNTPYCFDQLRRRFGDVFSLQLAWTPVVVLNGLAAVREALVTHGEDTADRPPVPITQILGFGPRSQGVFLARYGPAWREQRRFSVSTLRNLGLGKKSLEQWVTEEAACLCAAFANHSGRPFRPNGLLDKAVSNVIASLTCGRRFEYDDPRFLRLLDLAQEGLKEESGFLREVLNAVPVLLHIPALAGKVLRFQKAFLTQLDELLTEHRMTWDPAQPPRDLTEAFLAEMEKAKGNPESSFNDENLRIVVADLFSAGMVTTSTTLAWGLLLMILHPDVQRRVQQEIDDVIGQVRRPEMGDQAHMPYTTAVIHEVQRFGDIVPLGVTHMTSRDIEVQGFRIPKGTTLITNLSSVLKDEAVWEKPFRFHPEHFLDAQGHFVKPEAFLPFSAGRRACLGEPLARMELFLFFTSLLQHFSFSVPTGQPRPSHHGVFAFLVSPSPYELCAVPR

`CC(C)C(=O)Nc1cccc(C2CN3CCSC3=N2)c1` (stereo unspecified): the result in experiment [1], in experiment [2], in [4], in experiment [5], in experiment [7] and in experiment [8] was inactive. Moreover, the Potency result in experiment [3], in experiment [6], in [9], in [10] and in experiment [11] was “inactive” in each case.

`CC(=O)/C=C/C=C1/C2CCC(C2)C1(C)C` (stereo unspecified): the call in [1], in experiment [2], in experiment [4], in experiment [5], in experiment [7] and in experiment [8] was inactive. Besides, the Potency result in [3], in experiment [6] and in experiment [11] was “inactive” each time. Further, the values for the Potency in experiment [9] and in experiment [12] were 3.76 µM (active) and 21.9 µM (active), respectively.

In the case of `O=C(O)Cc1ccccc1Oc1ccc(Cl)cc1Cl`, the outcome in [1], in experiment [2], in experiment [4], in experiment [5], in experiment [7] and in experiment [8] was inactive. Also, the Potency entry in experiment [3], in [6], in experiment [9], in experiment [10] and in experiment [11] was “inactive” each time. Also, the Potency in experiment [13] was 38.9 µM (active).

Regarding `COc1ccc(Cl)cc1C`, the result in [1], in [2], in experiment [4], in experiment [5], in [7] and in [8] was inactive. The Potency entry in experiment [3], in experiment [6], in experiment [9], in experiment [14], in experiment [11] and in experiment [15] was “inactive” throughout. The Potency in [13] was 84.7 µM (active).

Consider `Cc1ccc(Br)cc1`, for which the outcome in experiment [1], in experiment [2], in experiment [4], in experiment [5], in experiment [7] and in experiment [8] was inactive. In addition, the Potency entry in experiment [3], in [6], in experiment [9], in experiment [14], in [13] and in [11] was “inactive” throughout. In addition, in experiment [15], the Potency result is “inactive”.

In the case of `NNC(=O)OCc1ccccc1`, the outcome in [1], in experiment [2], in experiment [4], in experiment [5], in [7] and in experiment [8] was inactive. For the same compound, the Potency entry in experiment [3], in experiment [6], in experiment [14], in [11] and in experiment [15] was “inactive” throughout. In addition, the Potency in experiment [9] is 54.5 µM (active); in [13], 56.4 µM (active); in [12], 15.9 µM (active).

With `Nc1cc(S(=O)(=O)O)ccc1O`, the outcome in experiment [1], in [2], in [4], in [5], in [7] and in experiment [8] was inactive. In addition, the Potency entry in experiment [3], in [6], in [9], in experiment [13], in experiment [11] and in [15] was “inactive” in each case.

With `CC(C)C[P+](C)(CC(C)C)CC(C)C`, the compound was called inactive in experiment [1], in [2], in experiment [4], in experiment [5], in experiment [7] and in experiment [8]. Further, the Potency result in [3], in [6], in experiment [9], in [13], in experiment [11] and in [15] was “inactive” throughout. In addition, in experiment [14], the Potency is 0.568 µM (active).

For the compound `O=C(O)CCCCCCCCCC(=O)O`, the outcome in [1], in [2], in experiment [4], in [5], in [7] and in experiment [8] was inactive. Further, the Potency entry in experiment [3], in experiment [6], in experiment [9], in [10], in [13] and in experiment [11] was “inactive” throughout. Further, the Potency entry in experiment [15] is “inactive”.

`CC(C)(C)C(=O)CCc1ccc(Cl)cc1`: the outcome in experiment [1], in experiment [2], in experiment [4], in [5], in [7] and in experiment [8] was inactive. Also, the Potency entry in experiment [3], in experiment [6], in experiment [9], in experiment [14] and in [11] was “inactive” in each case.

In the case of `CC1(C)C(=O)C(C)(C)C1=O`, the result in experiment [1], in experiment [2], in experiment [4], in [5], in [7] and in [8] was inactive. In addition, the Potency entry in experiment [3], in experiment [6], in experiment [9], in experiment [14], in experiment [13] and in experiment [12] was “inactive” each time. Moreover, the Potency result in [11] and in [15] was “inactive” throughout.

`C=COCCCCO`: the result in experiment [1], in experiment [2], in experiment [4], in experiment [5], in experiment [7] and in [8] was inactive. In addition, the Potency entry in experiment [3], in [6], in experiment [14], in experiment [10], in [11] and in [15] was “inactive” each time.

`CC1(C)S[C@@H]2[C@H](NC(=O)Cc3ccccc3)C(=O)N2[C@H]1C(=O)O` (tested in a mixture with another compound): the call in experiment [1], in experiment [2], in experiment [4], in experiment [5], in experiment [7] and in [8] was inactive. The Potency entry in experiment [3], in experiment [6] and in experiment [11] was “inactive” each time.

As to `CC(=O)Oc1ccc(C(C)=O)cc1`, the result in experiment [1], in experiment [2], in [4], in experiment [5], in experiment [7] and in experiment [8] was inactive. Also, the Potency entry in experiment [3], in experiment [6], in experiment [14], in [13], in experiment [11] and in experiment [15] was “inactive” in each case. For the same compound, the Potency in [12] was 33 µM (active).

The values are drawn from PubChem BioAssay (Tox21).
